Laboratory results taken from PubChem BioAssay AID1159580 (chemical genetic matrix, 2015).
Among all 5,500 compounds or so, about 2,000 (36%) were called active. Another 18% or so got no clear call; they are omitted. Rule as the data show it: active = normalized growth mostly below about 0.91 (no sharp cut-off); inconclusive = no clear call, values can overlap the other calls; inactive = mostly above about 0.92. This is one part of the list.

Assay: chemical genetic growth profiling, strain panel (AID 1159580);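 also: tested at 20 µM; growth read once vehicle control cultures reached saturation at 30 °C; 1 = growth at the plate median or of vehicle wells; lower values mean less growth of the strain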
Settings: S. cerevisiae deletion strains, growth OD

Measured: normalized growth

CCC(C)COC(=O)/C=C/c1ccc(N=Cc2ccc(OC)cc2)cc1 (stereo unspecified)
inactive: locus YAR019C, strain CDC15, hits give low values 0.961 | locus YBL105C, strain PKC1, hits give low values 0.968 | locus YBR135W, strain CKS1, hits give low values 0.969 | locus YBR136W, strain MEC1, hits give low values 0.969 | locus YBR160W, strain CDC28, hits give low values 0.978 | locus YDL017W, strain CDC7, hits give low values 0.98 | locus YDL028C, strain MPS1, hits give low values 0.984 | locus YDL101C, strain DUN1, hits give low values 0.948 | locus YDL108W, strain KIN28, hits give low values 0.965 | locus YDL132W, strain cdc53, hits give low values 0.958 | locus YDL214C, strain PRR2, hits give low values 0.845 | locus YDR052C, strain DBF4, hits give low values 0.969 | locus YDR054C, strain cdc34, hits give low values 0.964 | locus YDR226W, strain ADK1, hits give low values 0.955 | locus YDR477W, strain SNF1, hits give low values 0.842 | locus YER123W, strain YCK3, hits give low values 0.743 | locus YER133W, strain GLC7, hits give low values 0.804 | locus YFL009W, strain cdc4, hits give low values 0.972 | locus YFL029C, strain CAK1, hits give low values 0.962 | locus YFR003C, strain YPI1, hits give low values 0.968 | locus YFR019W, strain FAB1, hits give low values 0.843 | locus YFR028C, strain CDC14, hits give low values 0.952 | locus YGR040W, strain KSS1, hits give low values 0.811 | locus YGR052W, strain FMP48, hits give low values 0.779 | locus YGR092W, strain DBF2, hits give low values 0.646 | locus YHR079C, strain IRE1, hits give low values 0.814 | locus YHR082C, strain KSP1, hits give low values 0.852 | locus YHR205W, strain SCH9, hits give low values 0.662 | locus YIL147C, strain SLN1, hits give low values 0.965 | locus YJL128C, strain PBS2, hits give low values 0.921 | locus YJL157C, strain FAR1, hits give low values 0.864 | locus YJR016C, strain ILV3, hits give low values 0.963 | locus YJR066W, strain TOR1, hits give low values 0.794 | locus YKL048C, strain ELM1, hits give low values 0.805 | locus YKL067W, strain YNK1, hits give low values 0.873 | locus YKL101W, strain HSL1, hits give low values 0.831 | locus YKL193C, strain SDS22, hits give low values 0.962 | locus YKL203C, strain TOR2, hits give low values 0.826 | locus YLR133W, strain CKI1, hits give low values 0.825 | locus YLR403W, strain SFP1, hits give low values 0.742 | locus YML070W, strain DAK1, hits give low values 0.814 | locus YMR001C, strain CDC5, hits give low values 0.964 | locus YMR205C, strain PFK2 (second series), hits give low values 0.861 | locus YMR277W, strain FCP1, hits give low values 0.966 | locus YNL006W, strain LST8, hits give low values 0.972 | locus YNL020C, strain ARK1, hits give low values 0.836 | locus YNL161W, strain CBK1, hits give low values 0.97 | locus YNL183C, strain NPR1, hits give low values 0.795 | locus YNL207W, strain RIO2, hits give low values 0.947 | locus YNL222W, strain SSU72, hits give low values 0.972 | locus YNL307C, strain MCK1 (second series), hits give low values 0.783 | locus YOL078W, strain AVO1, hits give low values 0.958 | locus YOL136C, strain PFK27, hits give low values 0.755 | locus YOR061W, strain CKA2, hits give low values 0.803 | locus YOR119C, strain RIO1, hits give low values 0.816 | locus YOR231W, strain MKK1, hits give low values 0.785 | locus YOR329C, strain SCD5, hits give low values 0.975 | locus YPL031C, strain PHO85, hits give low values 0.819 | locus YPL153C, strain RAD53, hits give low values 0.83 | locus YPL204W, strain HRR25, hits give low values 0.719 | locus YPL209C, strain IPL1, hits give low values 0.959 | locus YPR025C, strain CCL1, hits give low values 0.968 | locus YPR106W, strain ISR1, hits give low values 0.951 | locus YPR111W, strain DBF20, hits give low values 0.944 | strain NNK1, hits give low values 0.941 | strain TSCII, hits give low values 0.95
active: locus YHR030C, strain SLT2, hits give low values 0.531 | locus YJL095W, strain BCK1, hits give low values 0.474 | locus YJR066W, strain TOR1 (second series), hits give low values 0.241 | locus YLR113W, strain HOG1, hits give low values 0.696 | locus YPL256C, strain CLN2, hits give low values 0.798
